Data on 38 compounds can be found in PubChem BioAssay (NCI).

The structures appear in SMILES notation. About 79,000 compounds went through this panel and 15% of them were active in at least one assay; those are over-represented in the sample as a whole. Unmarked numbers belong to inactive results. Calls of active or inactive are those of the source. Rule as the data show it: active = growth inhibition above about 70%; inactive = the rest.

A short description of test [1]: NCI Yeast Anticancer Drug Screen. Data for the rad50 strain (AID 155).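 Also: 0% = growth of vehicle-only cultures of the same strain.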 Particulars: S. cerevisiae rad50 strain growth inhibition; at 50.0 µM; hits give high values. In outline: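 Cells are treated with compound, grown, and their growth is then scored against vehicle-only cultures of the same repair-deficient yeast strain.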
Test [2] is described as follows: NCI Yeast Anticancer Drug Screen. Data for the mec2-1 strain (AID 157). Particulars: S. cerevisiae mec2-1 strain, at 50.0 µM, hits give high values. In a few lines:
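Mutant yeast (mec2-1) grown with compound; growth inhibition relative to vehicle control reported.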

A short description of test [3]: NCI Yeast Anticancer Drug Screen. Data for the sgs1 mgt1 strain (AID 161).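 Also: 0% = growth of cultures given vehicle only.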 Particulars: S. cerevisiae sgs1 mgt1 strain, at 50.0 µM, hits give high values. In a few lines:
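This yeast growth screen uses a strain with defined DNA-repair lesions; compound-treated growth is compared with vehicle-treated growth.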

Test [4] is described as follows: NCI Yeast Anticancer Drug Screen. Data for the cln2 rad14 strain (AID 165).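 Also: 0% = growth equal to vehicle treated cultures.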 Particulars: S. cerevisiae cln2 rad14 strain, at 50.0 µM, hits give high values. In a few lines:
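Readout is yeast growth inhibition versus vehicle-treated controls, using a strain with cln2 and rad14 alterations exposed to compound.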

A short description of test [5]: NCI Yeast Anticancer Drug Screen. Data for the bub3 strain (AID 167). The note with it: S. cerevisiae bub3 mutant strain, at 50.0 µM, hits give high values. In outline: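 Part of a panel of yeast mutants defective in DNA damage repair or cell cycle regulation. Each strain is grown with compound, and inhibition is calculated relative to solvent-treated cultures.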
Test [6] is described as follows: NCI Yeast Anticancer Drug Screen. Data for the mlh1 rad18 strain (AID 175). The note with it: S. cerevisiae mlh1 rad18 strain growth inhibition; at 50.0 µM; hits give high values. In outline:
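Genetically defined yeast (DNA repair-deficient) exposed to compounds; growth inhibition determined relative to vehicle.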

For the compound `CCOC(=O)C(O)Cc1ccc(N)cc1` (stereo not drawn), the growth inhibition in test [1] is 5.8%; in test [2], 12.2%; in test [3] it was 12.3%; in test [4], 9.85%; in test [5], 12.8%; in test [6], 2.85%.
Regarding `COc1ccc(CCc2ccc(Cl)cc2)cc1`, the growth inhibition in test [1] is 6.35%; in test [2] it was 6.3%; in test [3] it was -5.9%; in test [4], 15.5%; in test [5] it was -17.6%; in test [6], -4.5%.
`CC(C)(C)C(O)CC(O)(C(F)(F)F)C(F)(F)F` (stereo not drawn): the growth inhibition is -2.45% in test [1]; -21.1% in test [2]; -12.8% in test [3]; 19.6% in test [4]; -5.9% in test [5]; -1.9% in test [6].
Take `C/C(=N/N)c1sc(-c2nc(C)c(/C(C)=N\N)s2)nc1C`: the growth inhibition in test [1] was 32.9%; in test [2], -31.1%; in test [3], -26.9%; in test [4], -16%; in test [5], -18.1%; in test [6], -11.3%.
Turning to `COc1ccc(NS(=O)(=O)c2ccc(N=Cc3c4ccccc4nc4ccccc34)cc2)nn1`, the growth inhibition is 96.8% (active) in test [1]; 95.5% (active) in test [2]; 91.6% (active) in test [3]; 79.9% (active) in test [4]; 93.5% (active) in test [5]; 90.8% (active) in test [6].
On to `CC(=O)Nc1cccc(S(=O)(=O)c2cccc(NC(C)=O)c2)c1`, for which the growth inhibition was -9.8% in test [1]; -10.1% in test [2]; -7.55% in test [3]; -66.5% in test [4]; 8.1% in test [5]; -10.3% in test [6].
As for `OC(CBr)CBr`, the growth inhibition in test [1] was 1.8%; in test [2], -7.45%; in test [3] it was 0.4%; in test [4], -42.8%; in test [5], -3.05%; in test [6], 9.9%.
Regarding `COC(=O)C(CC(=O)[C@H]1CC[C@H]2[C@@H]3CC=C4C[C@@H](OC(C)=O)CC[C@]4(C)[C@H]3CC[C@]12C)OC` (stereo partly drawn), the growth inhibition in test [1] is 11.8%; in test [2] it was 8.6%; in test [3], 15.2%; in test [4] it was 2.45%; in test [5] it was -22.4%; in test [6] it was 9%.
For `O=C=Nc1ccc([N+](=O)[O-])cc1`, the growth inhibition was -0.9% in test [1]; 15.7% in test [2]; 1.2% in test [3]; -20.6% in test [4]; 32.9% in test [5]; -8.75% in test [6].
For the compound `CC(=O)OC1CC(c2ccccc2)N(C)C(c2ccccc2)C1` (stereo not drawn), the growth inhibition in test [1] is 6.85%; in test [2], -8%; in test [3] it was 2.55%; in test [4], -7.9%; in test [5], -3.15%; in test [6], 10.6%.
With `CC(=O)C(c1ccccc1)N(CCO)Cc1ccccc1` (stereo not drawn), the growth inhibition in test [1] was 8.15%; in test [2], -6%; in test [3], -5.9%; in test [4], 28.6%; in test [5] it was 7.45%; in test [6] it was 1.8%.
`O=C(O)/C=C1/CCC(=O)O1`: the growth inhibition in test [1] was -5.25%; in test [2] it was -0.2%; in test [3], 0.05%; in test [4], 10.8%; in test [5], 20.1%; in test [6], -0.65%.
Take `COc1ccc(CCN(C)C(c2ccccc2)c2ccccc2)cc1OC`: the growth inhibition in test [1] is -2.8%; in test [2] it was -6.65%; in test [3], 10.9%; in test [4], 3.75%; in test [5] it was 4.75%; in test [6], 3.3%.
As for `CCCS(=O)(=O)N1CCC(C)CC1`, the growth inhibition in test [1] is 5.7%; in test [2], -21.1%; in test [3], 5.85%; in test [4] it was -8.65%; in test [5], -8.55%; in test [6], 1.6%.
Turning to `CCOC(=O)c1ccc(NCCCc2c(C)nc(N)[nH]c2=O)cc1`, the growth inhibition is 5.25% in test [1]; 9.5% in test [2]; -9.15% in test [3]; -10.3% in test [4]; 34.6% in test [5]; -2.85% in test [6].
For `CC1(n2nc(-c3ccccc3)n(-c3ccccc3)c2=O)CSC1`, the growth inhibition is -8.4% in test [1]; -22.9% in test [2]; -31.1% in test [3]; -15.9% in test [4]; -15.8% in test [5]; -7.1% in test [6].
On to `CCN(CC)c1ccc2cc(-c3nc4ccccc4s3)c(=O)oc2c1`, for which the growth inhibition was 12.4% in test [1]; -18.1% in test [2]; -9.5% in test [3]; -3.05% in test [4]; -11.5% in test [5]; 4.8% in test [6].
For `COc1ccc(/C(=N\NC(=O)C(N)=O)C(c2ccc(OC)cc2)C2(O)C(=O)Nc3c(Cl)cccc32)cc1` (stereo not drawn), the growth inhibition in test [1] is -9.45%; in test [2] it was -15.4%; in test [3], -49.5%; in test [4], 32.5%; in test [5], 0.3%; in test [6] it was -23.1%.
Regarding `CCCCN(CC)C(=O)C(=O)Cc1nc2ccc(C(=O)c3ccccc3)cc2[nH]c1=O`, the growth inhibition in test [1] is 17.3%; in test [2], 2.45%; in test [3], -4.2%; in test [4], 17%; in test [5] it was 4.2%; in test [6] it was 2.4%.
As to `S=C(S)N(Cc1ccccc1)Cc1ccccc1` (tested in a mixture with another compound), the growth inhibition in test [1] was 2.85%; in test [2], 0.7%; in test [3], 3.7%; in test [4] it was -18.8%; in test [5], 12.8%; in test [6], -2.05%.
For `Nc1cc(Cl)ccc1S(=O)(=O)O`, the growth inhibition in test [1] was -7.1%; in test [2], -1.8%; in test [3], 2.1%; in test [4] it was -48.8%; in test [5], -15.1%; in test [6], -4.4%.
As for `COC1OC(C(C)O)C(O)C(O)C1O` (stereo not drawn), the growth inhibition in test [1] is 23.6%; in test [2], 19%; in test [3], 10.2%; in test [4], 14.9%; in test [5], 4.65%; in test [6] it was 1.5%.
As to `N#C/C(=C\Nc1ccccn1)C(=O)c1ccco1`, the growth inhibition in test [1] was 6.85%; in test [2], -19.8%; in test [3] it was -19.6%; in test [4], -0.5%; in test [5], -55.9%; in test [6], -3.05%.
As for `O=C(Cn1c(=O)oc2ccc(C(=O)c3ccc(F)cc3)cc21)c1ccccc1`, the growth inhibition in test [1] is -21.4%; in test [2], -24.5%; in test [3], -6.25%; in test [4], -27.9%; in test [5], -0.2%; in test [6], -26.9%.
As to `COc1ccc(-c2cn3c(nc4ccccc43)c(C)n2)cc1`, the growth inhibition in test [1] is -4.8%; in test [2], -3.15%; in test [3], 16.6%; in test [4], -17.9%; in test [5], 21%; in test [6], -11.3%.
`COC(=O)CCCCl`: the growth inhibition in test [1] was -51%; in test [2], -56.4%; in test [3] it was -38%; in test [4] it was 8.25%; in test [5], -21%; in test [6], -15.6%.
Take `O=C(CCCC(=O)N/N=C/c1ccc(Cl)cc1)N/N=C\c1ccc(Cl)cc1`: the growth inhibition is -27.4% in test [1]; -9.9% in test [2]; -9.9% in test [3]; -11.6% in test [4]; -1.65% in test [5]; -16.9% in test [6].
As for `CN(C)c1ccc(N=Nc2ccc(C(C)(C)C)cc2)cc1`, the growth inhibition in test [1] was -11.3%; in test [2], 3.3%; in test [3], 5.55%; in test [4] it was -3.1%; in test [5] it was -10.6%; in test [6], -20.3%.
Turning to `O=C1CCCCC1CC1(O)C(=O)NC2CCC(Br)CC21` (stereo not drawn), the growth inhibition was -11.6% in test [1]; -3.3% in test [2]; 21.6% in test [3]; 8.75% in test [4]; 18.7% in test [5]; 5.6% in test [6].
For the compound `N#CCCNC=O`, the growth inhibition in test [1] is -7.15%; in test [2], 0.4%; in test [3], -8.7%; in test [4], -7%; in test [5], 6.3%; in test [6], -4.95%.
For `CC(C)c1ccc(NC(=S)NCCO)cc1`, the growth inhibition in test [1] was -7.95%; in test [2], -4%; in test [3], -21.7%; in test [4], -9.65%; in test [5], -4.1%; in test [6] it was -10.9%.
As to `C#CCN(Cc1ccc2nc(-c3ccccc3)c(Cl)nc2c1)c1ccc(Cl)c(Cl)c1`, the growth inhibition in test [1] is -15.2%; in test [2], -6.4%; in test [3], -2.25%; in test [4], -37.5%; in test [5], -16.4%; in test [6], -18.2%.
`N/C(=N\Cl)C(Cl)(Cl)Cl`: the growth inhibition in test [1] was -17.9%; in test [2] it was -16.5%; in test [3], 6.25%; in test [4] it was -26.6%; in test [5] it was 2.1%; in test [6], -21.4%.
Take `NC(=O)c1nnc2cc(F)ccc2c1N`: the growth inhibition was 4.8% in test [1]; -3.45% in test [2]; 1.35% in test [3]; 0.4% in test [4]; 1.6% in test [5]; -1.6% in test [6].
With `COC(=O)c1cc(=O)n(C)c2ccc(OC)cc12`, the growth inhibition in test [1] is 21.1%; in test [2], 10.8%; in test [3], -5.3%; in test [4], 9.75%; in test [5], 13.6%; in test [6], 20.7%.
Turning to `COc1cccc2c(Cl)c3ccc(Cl)cc3nc12`, the growth inhibition in test [1] is 11.4%; in test [2] it was 5.25%; in test [3], 0.8%; in test [4], -39.1%; in test [5], -18.9%; in test [6], 15.8%.
Turning to `Cc1c(C#N)c2n(c1C)CCN2`, the growth inhibition in test [1] was -14.3%; in test [2] it was -14.1%; in test [3], -9.2%; in test [4], -36%; in test [5] it was -5.65%; in test [6], -4.45%.
As for `O=S(Cc1ccccc1)/C(=C/NC(=S)N=Nc1c(O)[nH]c2ccccc12)c1ccccc1` (stereo not drawn), the growth inhibition in test [1] was 15.3%; in test [2], -11.1%; in test [3], 14.2%; in test [4] it was 33.2%; in test [5], -4.1%; in test [6], -3.1%.
